Activity change, negative = inhibition data for 40 compounds are collected here from PubChem BioAssay (NCATS).

Records with an inconclusive call do not appear. Values without a mark were called inactive. Calls follow the shape of the dose curve; as a rule, active = well fitted curve in either direction with a large enough effect (not every such curve was filed as active); inconclusive = small, poorly fitted or top-dose-only effect, or another doubt; inactive = flat fitted curve, though single readings scatter.
% is scaled to controls: 0 for no effect and ±100 for the full control effect.

The first experiment is described as follows: AP1 Signaling Pathway (AID 357).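 Also: ME-180 reporter cells stimulated with EGF at its EC50 level.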 To be noted: ME-180 (cervical carcinoma) AP-1-bla reporter, EGF-induced, beta-lactamase ratio, 5 h; at 17.2 µM (top of the series) unless noted. In a few lines:
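Titration-series screen for positive or negative modulators of EC50 EGF-induced signaling in ME-180 cells carrying an AP-1-driven beta-lactamase reporter. After 5 hours at 37 degrees Celsius, CCF4 460nm/530nm emission ratio gave %Activity; AC50 values derived.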
Regarding `Nc1nnnn1/N=C/c1ccccn1`, the activity change, negative = inhibition was -1.28%.

Consider `COc1ccc(C(=O)Nc2ccccc2N2CCOCC2)cc1Br`, for which the activity change, negative = inhibition was -21.1%.

Take `COCc1[nH]nc2c1C(c1ccccc1OC)C(C#N)=C(N)O2` (stereo not given): the activity change, negative = inhibition is -14.7%.

Regarding `CCCC1Cc2c(sc3ncnc(N)c23)CO1` (stereo not given), the activity change, negative = inhibition is -16.4%.

As to `COc1ccc(C2C=C(c3ccc(Cl)cc3)Nc3nc(NC(C)=O)nn32)cc1` (stereo not given), the activity change, negative = inhibition is -15.6%.

Consider `O=C(O)CC(C(=O)OCCOc1ccccc1)N1CCOCC1` (stereo not given), for which the activity change, negative = inhibition was -4.83%.

With `COc1ccc(N2C(=O)CC(N(Cc3ccc(S(N)(=O)=O)cc3)C(C)=O)C2=O)cc1` (stereo not given), the activity change, negative = inhibition is 5.04%.

For `CCCOC(=O)CSC1=C(C#N)C(c2ccccc2OC)C(C#N)C(=O)N1` (stereo not given), the activity change, negative = inhibition was -16.4%.

As to `CCCC1C2C(=O)N(c3ccccc3OC)C(=O)C2ON1c1ccccc1` (stereo not given), the activity change, negative = inhibition was 1.4%.

In the case of `C=CCc1cccc(/C=N/n2cnnc2)c1O`, the activity change, negative = inhibition was -1.43%.

On to `C=CCN=C(NC#N)SCCc1ccccc1`, for which the activity change, negative = inhibition is -4.76%.

Turning to `CC1CCCCN1C(=O)C12CCC(C)(/C(=N/O)C1)C2(C)C` (stereo not given), the activity change, negative = inhibition was -2.56%.

As to `COc1ccc(-c2c3c([nH]c(=S)c2C#N)CCC3)cc1`, the activity change, negative = inhibition was 22.9%.

Consider `CCc1cccc(CC)c1N(COC)C(=O)Cn1nnc2ccccc21`, for which the activity change, negative = inhibition was -10.2%.

For `C=CCNc1nc(C)nc(OC)n1`, the activity change, negative = inhibition was 8.25%.

`COc1ccc(C(=O)c2oc3nc(C)cc(C)c3c2N)cc1`: the activity change, negative = inhibition was -14.2%.

Turning to `O=CN1CCN(C(=O)CN2C(=O)c3ccccc3C2=O)CC1`, the activity change, negative = inhibition was 10.2%.

In the case of `O=CNC(=O)c1ccccc1C(=O)O`, the activity change, negative = inhibition was -3.37%.

With `CS(=O)(=O)CCC(C(=O)n1nnc2ccccc21)N1C(=O)c2ccccc2C1=O` (stereo not given), the activity change, negative = inhibition is -2.33%.

For the compound `CCOc1nc(-c2ccncc2)nc2ccccc12`, the activity change, negative = inhibition was -12%.

With `Cc1ccc(C2C(C(=O)c3cc4ccccc4o3)=C(O)C(=O)N2CCN(C)C)o1` (stereo not given), the activity change, negative = inhibition is -1.56%.

For the compound `Cn1c(=O)c2c(nc(NCc3ccco3)n2Cc2ccccc2Cl)n(C)c1=O`, the activity change, negative = inhibition is 16.7%.

Regarding `N#C/C(C(=O)NCc1ccco1)=C1/SC(Cc2ccc(F)cc2)C(=O)N1c1ccccc1` (stereo not given), the activity change, negative = inhibition was 1.52%.

Turning to `CCOc1ccc2c(c1)n([O-])c1c([n+]2=O)CCCC1`, the activity change, negative = inhibition was 9.01%.

In the case of `COc1cc(C2C(C(=O)c3cccs3)=C(O)C(=O)N2c2cc(C)on2)ccc1O` (stereo not given), the activity change, negative = inhibition was -2.96%.

In the case of `CN1CCN(CCCCOc2ccc(F)cc2)CC1`, the activity change, negative = inhibition was 10.9%.

Take `CCOC(=O)CSC1=C(C#N)C(c2ccc3c(c2)OCO3)CC(=O)N1` (stereo not given): the activity change, negative = inhibition is -5.02%.

As to `CCn1c(SCC(=O)O)nc2sc3c(c2c1=O)CCC3`, the activity change, negative = inhibition is 5.13%.

Regarding `Cc1cc(=O)oc(C)c1C(=O)NCCNC(=O)c1c(C)cc(=O)oc1C`, the activity change, negative = inhibition was 7.25%.

Take `CCCOc1cccc(-c2nnc(N)s2)c1`: the activity change, negative = inhibition is -15.9%.

Turning to `c1ccc(C2=Nn3c(nnc3-c3ccccn3)SC2)cc1`, the activity change, negative = inhibition is -4.27%.

Take `COc1cc(-c2nn3c(-c4ccco4)nnc3s2)cc(OC)c1OC`: the activity change, negative = inhibition is -2.59%.

Regarding `Cn1ncc(N=Cc2ccccc2O)c1C(=O)Nc1ccccc1`, the activity change, negative = inhibition is -7.55%.

Take `O=C1CC(c2ccccc2)n2nc(N3C(=O)c4ccccc4C3=O)nc2N1` (stereo not given): the activity change, negative = inhibition was 0.103%.

In the case of `CC(C)OC(=O)CCNc1n[nH]c(=O)[nH]c1=O`, the activity change, negative = inhibition was 5.78%.

For `COCCNc1nc2c(c(=O)n(C)c(=O)n2C)n1Cc1cccc(C(F)(F)F)c1`, the activity change, negative = inhibition was 13.5%.

With `CN1C(=S)SC(N(O)C(=O)Nc2ccccc2)C1(C)C` (stereo not given), the activity change, negative = inhibition is 1.19%.

For `Cc1cc(C)n(C(=O)CNC(=O)C2COc3ccccc3O2)n1` (stereo not given), the activity change, negative = inhibition is 15.9%.

Take `CCOc1ccc(-n2c3nc4ccccc4nc3c3c(=O)n(Cc4ccco4)cnc32)cc1`: the activity change, negative = inhibition is -1.51%.

For the compound `CCNC(=O)Nn1c(C)nnc1C`, the activity change, negative = inhibition was 15.4%.

A short description of another experiment: NFAT Signaling Pathway (AID 444).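 Also: carbachol stimulus at about its EC50 of 1 µM final.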 To be noted: Jurkat NFAT-bla M1, carbachol, beta-lactamase ratio, 5 h; at 17.2 µM (top of the series) unless noted. In a few lines:
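Read-out: CCF4 FRET ratio (460 nm/530 nm) after 1 h RT dye loading, used for %activity and AC50 from titration series. Cells: Jurkat NFAT-β-lactamase/M1 line, treated with compound plus 1 uM carbachol for 5 h, 37 °C.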
`Nc1nnnn1/N=C/c1ccccn1`: the activity change, negative = inhibition is -4.47%.

Take `COc1ccc(C(=O)Nc2ccccc2N2CCOCC2)cc1Br`: the activity change, negative = inhibition is 9.59%.

For the compound `COCc1[nH]nc2c1C(c1ccccc1OC)C(C#N)=C(N)O2` (stereo not given), the activity change, negative = inhibition is -26.9%.

Regarding `CCCC1Cc2c(sc3ncnc(N)c23)CO1` (stereo not given), the activity change, negative = inhibition is -5.16%.

Consider `COc1ccc(C2C=C(c3ccc(Cl)cc3)Nc3nc(NC(C)=O)nn32)cc1` (stereo not given), for which the activity change, negative = inhibition is -13.4%.

Regarding `O=C(O)CC(C(=O)OCCOc1ccccc1)N1CCOCC1` (stereo not given), the activity change, negative = inhibition is -6.82%.

Take `COc1ccc(N2C(=O)CC(N(Cc3ccc(S(N)(=O)=O)cc3)C(C)=O)C2=O)cc1` (stereo not given): the activity change, negative = inhibition is -2.46%.

Consider `CCCOC(=O)CSC1=C(C#N)C(c2ccccc2OC)C(C#N)C(=O)N1` (stereo not given), for which the activity change, negative = inhibition was 13.9%.

As for `CCCC1C2C(=O)N(c3ccccc3OC)C(=O)C2ON1c1ccccc1` (stereo not given), the activity change, negative = inhibition was 4.89%.

Take `C=CCc1cccc(/C=N/n2cnnc2)c1O`: the activity change, negative = inhibition was -2.18%.

Regarding `C=CCN=C(NC#N)SCCc1ccccc1`, the activity change, negative = inhibition is 7.9%.

As to `CC1CCCCN1C(=O)C12CCC(C)(/C(=N/O)C1)C2(C)C` (stereo not given), the activity change, negative = inhibition is 6.34%.

Regarding `COc1ccc(-c2c3c([nH]c(=S)c2C#N)CCC3)cc1`, the activity change, negative = inhibition is -5.23%.

For the compound `CCc1cccc(CC)c1N(COC)C(=O)Cn1nnc2ccccc21`, the activity change, negative = inhibition is 10%.

As for `C=CCNc1nc(C)nc(OC)n1`, the activity change, negative = inhibition is 13.9%.

As for `COc1ccc(C(=O)c2oc3nc(C)cc(C)c3c2N)cc1`, the activity change, negative = inhibition is 13%.

In the case of `O=CN1CCN(C(=O)CN2C(=O)c3ccccc3C2=O)CC1`, the activity change, negative = inhibition was 11.9%.

Consider `O=CNC(=O)c1ccccc1C(=O)O`, for which the activity change, negative = inhibition was 3.48%.

Regarding `CS(=O)(=O)CCC(C(=O)n1nnc2ccccc21)N1C(=O)c2ccccc2C1=O` (stereo not given), the activity change, negative = inhibition is -13.1%.

For the compound `CCOc1nc(-c2ccncc2)nc2ccccc12`, the activity change, negative = inhibition was 2.73%.

Consider `Cc1ccc(C2C(C(=O)c3cc4ccccc4o3)=C(O)C(=O)N2CCN(C)C)o1` (stereo not given), for which the activity change, negative = inhibition is -18.1%.

As for `Cn1c(=O)c2c(nc(NCc3ccco3)n2Cc2ccccc2Cl)n(C)c1=O`, the activity change, negative = inhibition was 2.77%.

For the compound `N#C/C(C(=O)NCc1ccco1)=C1/SC(Cc2ccc(F)cc2)C(=O)N1c1ccccc1` (stereo not given), the activity change, negative = inhibition is -9.67%.

Consider `CCOc1ccc2c(c1)n([O-])c1c([n+]2=O)CCCC1`, for which the activity change, negative = inhibition is -13%.

For `COc1cc(C2C(C(=O)c3cccs3)=C(O)C(=O)N2c2cc(C)on2)ccc1O` (stereo not given), the activity change, negative = inhibition is 0.425%.

In the case of `CN1CCN(CCCCOc2ccc(F)cc2)CC1`, the activity change, negative = inhibition was -9.28%.

Consider `CCOC(=O)CSC1=C(C#N)C(c2ccc3c(c2)OCO3)CC(=O)N1` (stereo not given), for which the activity change, negative = inhibition was 4.11%.

On to `CCn1c(SCC(=O)O)nc2sc3c(c2c1=O)CCC3`, for which the activity change, negative = inhibition is -8.87%.

On to `Cc1cc(=O)oc(C)c1C(=O)NCCNC(=O)c1c(C)cc(=O)oc1C`, for which the activity change, negative = inhibition was 6.33%.

`CCCOc1cccc(-c2nnc(N)s2)c1`: the activity change, negative = inhibition is -11.9%.

Consider `c1ccc(C2=Nn3c(nnc3-c3ccccn3)SC2)cc1`, for which the activity change, negative = inhibition was -8.45%.

For `COc1cc(-c2nn3c(-c4ccco4)nnc3s2)cc(OC)c1OC`, the activity change, negative = inhibition was -0.323%.

`Cn1ncc(N=Cc2ccccc2O)c1C(=O)Nc1ccccc1`: the activity change, negative = inhibition was 7.01%.

Take `O=C1CC(c2ccccc2)n2nc(N3C(=O)c4ccccc4C3=O)nc2N1` (stereo not given): the activity change, negative = inhibition is -10.6%.

For the compound `CC(C)OC(=O)CCNc1n[nH]c(=O)[nH]c1=O`, the activity change, negative = inhibition was 0.573%.

On to `COCCNc1nc2c(c(=O)n(C)c(=O)n2C)n1Cc1cccc(C(F)(F)F)c1`, for which the activity change, negative = inhibition was 5.18%.

Take `CN1C(=S)SC(N(O)C(=O)Nc2ccccc2)C1(C)C` (stereo not given): the activity change, negative = inhibition was -13.4%.

Consider `Cc1cc(C)n(C(=O)CNC(=O)C2COc3ccccc3O2)n1` (stereo not given), for which the activity change, negative = inhibition is -7.83%.

Consider `CCOc1ccc(-n2c3nc4ccccc4nc3c3c(=O)n(Cc4ccco4)cnc32)cc1`, for which the activity change, negative = inhibition is -9.2%.

As to `CCNC(=O)Nn1c(C)nnc1C`, the activity change, negative = inhibition was -5.86%.
